Screen size: about 16,000 compounds; about 5,100 (32%) were called active. Inconclusive results (about 25%) are left out. This is one part of the list. A number with no mark means an inactive call. Calls follow the shape of the dose curve; as a rule, active = well fitted curve in the direction sought with a large enough effect; inconclusive = small, poorly fitted or top-dose-only effect, or effect the other way; inactive = no such curve, though single readings can be large or run the other way.
Each compound was assayed against Cytochrome P450 3A4 (Homo sapiens) (UniProt P08684) (assay: Cytochrome panel assay with activity outcomes). Conditions: recombinant CYP, pro-luciferin dealkylation, luminescence, p450-cyp3a4; series mostly up to 57.1 µM; activity, negative = inhibition: at the top concentration.
Sequence of Cytochrome P450 3A4 (Homo sapiens) (P08684 whole entry, looked up): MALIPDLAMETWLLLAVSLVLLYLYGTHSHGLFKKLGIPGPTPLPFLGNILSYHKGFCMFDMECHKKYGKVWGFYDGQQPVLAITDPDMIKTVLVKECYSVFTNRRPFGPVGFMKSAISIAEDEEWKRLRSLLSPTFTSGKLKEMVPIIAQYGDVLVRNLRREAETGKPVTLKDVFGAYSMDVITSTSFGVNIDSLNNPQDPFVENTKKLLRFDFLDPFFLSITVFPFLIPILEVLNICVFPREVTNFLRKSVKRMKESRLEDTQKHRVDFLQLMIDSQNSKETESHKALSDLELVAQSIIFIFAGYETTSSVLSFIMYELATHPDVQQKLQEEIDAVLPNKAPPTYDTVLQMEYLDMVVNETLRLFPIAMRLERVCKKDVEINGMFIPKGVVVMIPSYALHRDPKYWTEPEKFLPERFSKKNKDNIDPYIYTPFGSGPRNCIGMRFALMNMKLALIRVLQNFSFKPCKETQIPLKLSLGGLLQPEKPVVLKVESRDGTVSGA
`CCCNc1c(F)c(F)c2c(C)c3ccccc3nc2c1F` was tested, and the AC50 was 6.31 µM (active). `CCCN(CCC)CCCNC(=O)c1ccc2c(c1)N(CC)C(=O)c1ccccc1S2=O` (centres undefined) was tested, and the “activity, negative = inhibition” value was -23.9%. For `CNc1cc(CSC)nc(SCc2ccc(Cl)c(Cl)c2)n1`, the AC50 was 5.01 µM (active). Compound `COc1ccc(C(=O)Nc2cccc3c2C(=O)NC3=O)cc1S(=O)(=O)N1CCOCC1` has an activity, negative = inhibition of 1.45% [at 2.29 µM]. In the case of `CS(=O)(=O)c1nc2ccccc2n1Cc1ccccc1`, the “activity, negative = inhibition” value is reported as 8.52%. For `CN(C)C(=O)c1ccc(-c2cncnc2NCc2ccccc2)cc1`, the AC50 was 2.51 µM (active). For `Cc1ccc2c(c1)N(CCC(=O)NCc1cccnc1)C(=O)CO2`, the AC50 was 3.55 µM (active). With `N#CC(C#N)=CNCCN1CCN(C=C(C#N)C#N)CC1` the “activity, negative = inhibition” value was -20.1% [at 11.4 µM]. For `O=C(O)c1ccccc1C(=O)NNc1ccc(F)cc1`, the AC50 was 11.2 µM (active). `COC(=O)C/C=C\[C@@H](C)[C@@H](/C=N\OCC[C@H]1C=C[C@H](OC(C)=O)[C@@H](COC(C)=O)O1)NS(=O)(=O)c1ccc(C)cc1` was tested, and the AC50 was 3.98 µM (active). In the case of `CCOc1ccc(CCNC(=O)C2CC(=O)N(C3CCCC3)C2)cc1OCC` (centres undefined), the AC50 is reported as 14.1 µM (active). For `O=C(CSc1nc2ccccc2s1)N1c2ccccc2Sc2ccccc21`, the AC50 was 11.2 µM (active). With `Cc1ncsc1C(=O)N1N=C2/C(=C/c3ccccc3)CCCC2C1c1ccccc1` (centres undefined) the AC50 was 5.01 µM (active). With `Clc1cccc(N/N=C/c2ccc(N3CCOCC3)cc2)c1` the activity, negative = inhibition was -10.2% [at 2.29 µM]. In the case of `COc1ccccc1CNc1ncnc2ccc(-c3cccc(C#N)c3)cc12`, the AC50 is reported as 7.94 µM (active). For `COC(=O)[C@@]1(Cc2ccccc2)[C@H]2c3cc(C(=O)N4CCCC4)n(Cc4cccc5ccccc45)c3C[C@H]2CN1C(=O)c1ccccc1`, the AC50 was 1.58 µM (active). `O=C(NC[C@@H](O)CO)c1c(I)c(C(=O)NC[C@@H](O)CO)c(I)c(N(CCO)C(=O)CO)c1I` was tested, and the “activity, negative = inhibition” value was -4.08% [at 25.6 µM]. With `CCOc1ccc2nc(NC(=O)c3ccc(S(=O)(=O)N4CCOCC4)cc3)sc2c1` the “activity, negative = inhibition” value was -15%. In the case of `Cc1ccccc1-c1ccc2ncnc(NC3CC3)c2c1`, the AC50 is reported as 3.16 µM (active). In the case of `O=C1C2Sc3[nH]c(=O)sc3C(c3ccccc3)C2C(=O)N1c1ccc(Cl)cc1` (centres undefined), the AC50 is reported as 12.6 µM (active). With `CC(=O)c1c(C(C)=O)c(C)n(NC(=O)c2ccncc2)c1C` the “activity, negative = inhibition” value was -3.59%. For `CCOC(=O)C1=C(CN2c3ccccc3CC2C)NC(=O)NC1c1ccccc1` (centres undefined), the AC50 was 15.8 µM (active). In the case of `CCn1ncc(/C=C/C(=O)NCc2cn(C)nc2C)c1C`, the “activity, negative = inhibition” value is reported as -2.52%. In the case of `FC(F)(F)c1cc(CN2CC3(CCNCC3)C2)cc(C(F)(F)F)c1`, the “activity, negative = inhibition” value is reported as -20.6%. With `CN1C(=O)c2ccccc2C(C(=O)O)C1c1cn(C)c2ccccc12` (centres undefined) the activity, negative = inhibition was 7.7% [at 2.29 µM]. For `C/C(=N\NC(=O)CSCc1ccc(Cl)cc1)c1ccc2c(c1)OCCO2`, the AC50 was 14.1 µM (active). With `NC(=O)c1cccc(N)c1` the “activity, negative = inhibition” value was -23.9%. In the case of `OC[C@@H]1NC[C@@H](O)[C@H]1O`, the “activity, negative = inhibition” value is reported as 3.03%. In the case of `Oc1cc(O)c2c(c1)O[C@@H](c1ccc(O)c(O)c1)[C@H](O[C@@]1(c3cc(O)c(O)c(O)c3)Oc3cc(O)cc(O)c3[C@H](O)[C@@H]1O)C2`, the activity, negative = inhibition is reported as -19.7% [at 11.4 µM]. In the case of `CN(C)c1ccc(-c2cncnc2N(C)Cc2ccco2)cc1`, the AC50 is reported as 0.631 µM (active). With `O=C1C=C(NCCN2CCOCC2)CC(c2ccccc2)C1` (centres undefined) the “activity, negative = inhibition” value was -22.3%. With `O=C(CNC(=O)c1ccc([N+](=O)[O-])cc1)c1ccccc1` the “activity, negative = inhibition” value was 0.889%. In the case of `Cc1nn(-c2ccc(Cl)cc2)c2sc(C(=O)c3c(N)n(C)c(=O)n(C)c3=O)cc12`, the activity, negative = inhibition is reported as 7.37% [at 2.29 µM]. `Cc1ncc([N+](=O)[O-])n1CC(C)O` (centres undefined) was tested, and the “activity, negative = inhibition” value was 20.5%. `Cc1ccc(C(=O)c2cn[nH]c2-c2cc(Cl)ccc2O)cc1` was tested, and the AC50 was 3.98 µM (active). `COCC(=O)N1CCC[C@@]2(CCN(c3ncccn3)C2)C1` was tested, and the “activity, negative = inhibition” value was -13.1%. Compound `COc1cc(C2SCCCCCCCCCCSC(c3ccc(O)c(OC)c3)SCCCCCCCCCCS2)ccc1O` (centres undefined) has an activity, negative = inhibition of 12.5% [at 11.4 µM]. With `Clc1ccccc1OCCCCN1CCCC1` the “activity, negative = inhibition” value was -0.971%. `O=C1C=C(NCC2CCCO2)C2(CCCCC2)O1` (centres undefined) was tested, and the “activity, negative = inhibition” value was -10.6%. `O=C(CN1CCCCC1)Nc1cccc([N+](=O)[O-])c1` was tested, and the “activity, negative = inhibition” value was 22.9%. With `CCc1ccc(C(=O)COC(=O)C(Cc2ccccc2)NC(=O)C2CCC(C)CC2)cc1` (centres undefined) the AC50 was 3.55 µM (active). In the case of `Cn1c(CCC(=O)Nc2ccc(N3CCOCC3)cc2)nc(=O)c2ccccc21`, the activity, negative = inhibition is reported as -13.8% [at 11.4 µM]. `Cc1ccc(OCCNC(=O)c2cc(-n3cnnc3)ccc2Cl)cc1C` was tested, and the AC50 was 7.94 µM (active). For `CC(C)Cn1cnc2c(SCc3ccc(Cl)cc3Cl)nc(N)nc21`, the AC50 was 3.98 µM (active). For `COc1ccc(CN2CCN(C(=O)CC(C)C)CC2)c(OC)c1OC`, the “activity, negative = inhibition” value was -28.6%. In the case of `CCOC(=O)c1c(NC(=O)CCC(=O)N2CCOCC2)sc2c1CC(C)(C)OC2`, the AC50 is reported as 12.6 µM (active). Work on `c1ccc2cc(-c3cc(-c4cc(-c5ccc6ccccc6c5)on4)no3)ccc2c1` yielded an activity, negative = inhibition of -8% [at 11.4 µM]. `COc1ccc(-c2nc(-c3cccc(C)c3)nc(N3CCN(C)CC3)c2C#N)cc1` showed an activity, negative = inhibition of -13.1% [at 2.29 µM]. For `C#CCn1c(=O)c2c(ncn2C)n(C)c1=O`, the “activity, negative = inhibition” value was -5.18%. Work on `Cc1ccc(-c2nn(C)c(=O)c3ccccc23)cc1CNC(=O)Cn1nc(-c2ccccc2)c2ccccc2c1=O` yielded an activity, negative = inhibition of -27.5% [at 11.4 µM]. With `Cn1cccc1C(=O)N1CCC[C@@]2(CCN(c3cccc(-c4ccccc4)c3)C2)C1` the AC50 was 7.94 µM (active). In the case of `Cc1ccc(C)c(S(=O)(=O)NCc2ccc(C(=O)N3CCC(Cc4ccccc4)CC3)cc2)c1`, the AC50 is reported as 2.24 µM (active). In the case of `O=C(O)c1nnsc1COCc1ccccc1`, the activity, negative = inhibition is reported as -0.287% [at 11.4 µM]. With `O=c1c2c(nc3c(-c4ccccc4)c[nH]n13)CCC2` the “activity, negative = inhibition” value was -13.1%. In the case of `Cc1n[nH]c(C)c1S(=O)(=O)N1CCC(C(=O)O)CC1`, the activity, negative = inhibition is reported as 3.15% [at 11.4 µM]. In the case of `CCOC(=O)c1cnn(-c2nc(-c3cccc(F)c3)cs2)c1C(F)(F)F`, the “activity, negative = inhibition” value is reported as 29.3%. `CNC(=O)c1c(I)c(C(=O)NCC(=O)Nc2c(I)c(C(=O)O)c(I)c(C(=O)NCCO)c2I)c(I)c(N(C)C(C)=O)c1I` showed an activity, negative = inhibition of -1.74% [at 25.6 µM]. For `C/C(=N/Nc1ccc2ccccc2n1)c1ccccc1O`, the AC50 was 3.16 µM (active). In the case of `Nc1nc(-c2ccccc2)c(-c2ccccc2)s1`, the activity, negative = inhibition is reported as -8.94% [at 2.29 µM]. With `Cc1cccc2nc(C(F)(F)F)nc(=O)n12` the activity, negative = inhibition was 0.743% [at 2.29 µM]. `CCNC(=S)NNC(=O)Cc1ccccc1` was tested, and the “activity, negative = inhibition” value was 7.45%. For `O=C(O)c1nn(-c2ccccc2)nc1-c1nn(-c2ccccc2)nc1C(=O)O`, the “activity, negative = inhibition” value was 11.6%. With `CC[C@H](CO)NCCN[C@@H](CC)CO` the activity, negative = inhibition was 4.95% [at 25.6 µM]. `CCCNC(=O)OC[C@@H]1O[C@H](CCO/N=C(\C)CCN2CCCCc3nc(C)c(C)cc32)C=C[C@@H]1Oc1ccc(OC)cc1` was tested, and the AC50 was 3.16 µM (active). In the case of `COc1ccccc1CCn1c(=O)c(-c2cn(C)c3ccccc23)nc2cncnc21`, the AC50 is reported as 2.51 µM (active). With `Cc1cccc(C(=O)N/N=C/c2ccc(OCC(=O)N3CCCCC3)cc2)c1` the AC50 was 20 µM (active). `CCCCSCc1nc2nc(Cl)c(Cl)nc2[nH]1` showed an activity, negative = inhibition of -27.9% [at 11.4 µM]. In the case of `Clc1ccccc1-c1ccc2ncnc(NC3CCNCC3)c2c1`, the “activity, negative = inhibition” value is reported as -21.5%. With `COc1ccc(CCn2c(C)cc(C(=O)CSc3nc(N)cc(=O)[nH]3)c2C)cc1` the AC50 was 2.51 µM (active). In the case of `COc1ccc(CCNC(=O)C2CCN(S(=O)(=O)N3CC(C)CC(C)C3)CC2)cc1OC` (centres undefined), the AC50 is reported as 7.08 µM (active). With `Cc1ccccc1-c1cc(C(=O)Nc2nc3c(s2)CCCC3)c2ccccc2n1` the AC50 was 3.16 µM (active). `CC(=O)NCCn1c(SCC(=O)NCc2ccco2)nc2ccccc2c1=O` was tested, and the AC50 was 15.8 µM (active). With `Cc1cccc(C)c1NC(=O)COc1cccc(/C=N/NC(=O)C(=O)NCc2ccccc2)c1` the “activity, negative = inhibition” value was -17.9%. `COc1ccc(NC(=O)N2CC3(CCN(C(=O)c4c(C)noc4C)CC3)C2)cc1` was tested, and the “activity, negative = inhibition” value was -24.2%. `Cc1ccnc(NS(=O)(=O)c2ccc(NC(=O)C3CCCNC3=O)cc2)n1` (centres undefined) was tested, and the “activity, negative = inhibition” value was -19.1%. For `CCOC(=O)C1=C(CSc2nc3ccccc3s2)NC(=O)NC1c1cccc([N+](=O)[O-])c1` (centres undefined), the AC50 was 6.31 µM (active). `O=C(NNC(=O)c1ccccc1)C(=O)N1CCCCC1` was tested, and the “activity, negative = inhibition” value was 11.6%. In the case of `O=S(=O)(NC1CCN(Cc2ccccc2)CC1)c1cccc2cccnc12`, the AC50 is reported as 15.8 µM (active). With `O=C(c1c[nH]c(=O)n(-c2ccccc2)c1=O)N1CCc2ccccc21` the “activity, negative = inhibition” value was -8.97%. In the case of `CCC(=O)NNC(=O)CCC(=O)Nc1ccccc1`, the “activity, negative = inhibition” value is reported as 0.807%. In the case of `N=C1SCC(=O)N1c1nc(-c2ccccc2)cs1`, the activity, negative = inhibition is reported as 0.753% [at 2.29 µM]. `CC(C)c1ccc(Cn2ccc3c4c(N)nc(NC5CC5)nc4ccc32)cc1` was tested, and the AC50 was 6.31 µM (active). In the case of `CN(C)c1ccc(/C=C2/C(=O)Nc3ccccc32)cc1`, the AC50 is reported as 10 µM (active). In the case of `COc1ccc(NC(=O)CN2CCN(CC(=O)Nc3ccccc3Cl)CC2)cc1`, the AC50 is reported as 10 µM (active). For `O=C(c1csnn1)N1CCC2(CCCN(Cc3ccccc3)C2)CC1`, the “activity, negative = inhibition” value was -27.9%. For `O=C(CCCNS(=O)(=O)c1cccc2nsnc12)NCCc1ccccc1`, the AC50 was 7.08 µM (active). `CC(=O)N[C@@H](c1ccccc1)[C@]1(C)C[C@H]1[C@@H](C)C(=O)Nc1ccc2ccccc2c1` was tested, and the AC50 was 7.94 µM (active). With `c1ccc2c(c1)C(=Nc1ccc(N=C3c4ccccc4-c4ccccc43)cc1)c1ccccc1-2` the activity, negative = inhibition was -5.03% [at 11.4 µM]. For `C[C@@H](N)[C@@H](C)Cc1ccccc1`, the “activity, negative = inhibition” value was -8.05% [at 11.4 µM]. Compound `O=C(O)[C@H](/C=C\c1ccccc1)c1ccccc1` has an activity, negative = inhibition of -11.9% [at 11.4 µM]. With `Cc1cc(C)nc(NC(=O)c2cccc([N+](=O)[O-])c2C)n1` the AC50 was “inactive”. In the case of `O=C(NNC(=O)c1ccccc1-n1cccc1)c1ccc(Cl)c(Cl)c1`, the AC50 is reported as 15.8 µM (active). `CCn1nccc1C(=O)Nc1nc2ccccc2n1CCN1CCCCC1` was tested, and the AC50 was “inactive”. `CCc1c2c(nc3cccc(C(C)C)c13)-c1cccc(=O)n1C2` was tested, and the AC50 was 15.8 µM (active).
% is scaled to controls: 0 for no effect and ±100 for the full control effect.
